Screens deposited in PubChem BioAssay by Buhrlage Lab, Dana-Farber Cancer Institute and Novartis Institutes for BioMedical Research (Cambridge, Mass).
USP7 inh: blocks human USP7 ubiquitin-rhodamine cleavage. inhibition, % at 20 µM. AID 1645854. purified USP7, Ub-rhodamine cleavage fluorescence. 47,000 compounds, 0.3% hits
USP10 inh: human USP10 deubiquitinase inhibition; Q14694; purified USP10, Ub-rhodamine fluorescence, 60 min; inhibition, % at 20 µM; 47,000 compounds, 1.1% hits; AID 1645856
UCHL1 inh: human UCHL1 deubiquitinase inhibition; 47,000 compounds, 0.2% hits; purified UCHL1, Ub-rhodamine cleavage fluorescence; inhibition, % at 20 µM
Target sequence (P09936 whole entry, looked up): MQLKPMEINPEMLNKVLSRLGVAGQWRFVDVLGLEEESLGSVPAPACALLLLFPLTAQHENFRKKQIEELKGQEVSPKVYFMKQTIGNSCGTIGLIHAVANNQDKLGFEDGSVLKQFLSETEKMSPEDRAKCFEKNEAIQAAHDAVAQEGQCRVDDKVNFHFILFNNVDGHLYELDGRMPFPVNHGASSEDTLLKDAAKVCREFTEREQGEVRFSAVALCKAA
USP8 block: blocks human USP8 ubiquitin-rhodamine cleavage; inhibition, % at 20 µM; purified USP8, Ub-rhodamine cleavage fluorescence, 30 min; 47,000 compounds, 4.2% hits; AID 1645853
Large screens that a line does not name were inactive. The list is not random: actives were taken first. Their share in the collection is about 4.6%. No stated cut-off is given here; in the data, active means inhibition above about 30%; inactive means the rest.

CCOC(=O)C1CCN(C(=O)c2ccc3c(=O)n(-c4ccccc4)c(=O)[nH]c3c2)CC1	none
CCNC(=O)N1CCCC(c2cccc(C(=O)NCc3ccccc3OC)c2)C1 (configuration not stated)	none
Cc1sc2ccn(C)c(=O)c2c1C(=O)NC1CCCC1	USP8 block 93.7
O=S(=O)(Nc1ccc(Oc2ccccc2)cc1)c1ccccc1	USP8 block 34
CC(OC(=O)c1cccc(N(C)C)c1)C(=O)Nc1sccc1C(N)=O (configuration not stated)	USP8 block 32
CCc1nnc(-c2ccc(=O)n(CC(=O)N3CCN(c4ccccc4)CC3)c2)o1	none
CCOC(=O)N1CCN(S(=O)(=O)c2ccc(C(=O)Nc3ccc(Br)cc3)cc2)CC1	none
Cc1ccccc1C(=O)Nc1cc(=O)[nH]c2nc(CCc3ccccc3)nn12	none
Cc1nc(C2CN(Cc3nc4ccccc4n3C)CCO2)cc(=O)[nH]1 (configuration not stated)	USP8 block 31
Nc1ncnc2c1ncn2[C@@H]1O[C@H](CO)C[C@@H]1O	USP7 inh 30
Cc1ccc2c(NCc3ccc4c(c3)OCO4)c(-c3nc(C)no3)cnc2n1	USP8 block 61
O=C(O)c1cccc(NC(=O)C(Sc2cccc(NC(=O)c3cccc(Cl)c3)c2)c2ccccc2)c1 (configuration not stated)	USP10 inh 46.0
Cn1cc(CC(=O)NCc2ccc3c(c2)OCO3)c2cccnc21	none
Cc1sc2ncnc(OCC(=O)c3ccc(NC(=O)CC(C)C)cc3)c2c1C	USP8 block 30
COc1ccccc1NC(=O)c1c(O)c2cccnc2n(-c2ccccc2)c1=O	USP8 block 33
Nc1c(C(=O)NCc2ccc3c(c2)OCO3)nnn1Cc1ccc(Br)cc1F	USP10 inh 31, USP8 block 83
Cc1ccc(NC(=O)c2c(O)c3cnn(C)c3[nH]c2=O)cc1C	USP8 block 85
Cc1ccc(NC(=O)c2cc(=O)n(C)c3c2c(=O)n(C)c(=O)n3C)cc1C	none
O=C(c1noc2c1CCCC2)N1C[C@H]2CC[C@@H](Nc3cnccn3)[C@H]2C1	none
C=C1O[C@](CO)(n2cnc3c(N)ncnc32)[C@@H](O)[C@H]1O	none
CC(NC(=O)c1c(O)c2cnn(Cc3ccccc3)c2[nH]c1=O)c1ccccc1 (configuration not stated)	USP8 block 86
COc1ccc(-c2cc(-c3nnc(COC(=O)CNS(=O)(=O)c4ccccc4)o3)c3ccccc3n2)cc1OC	none
Cc1ccc(C)c(S(=O)(=O)N2CCN(c3ccc4nnc(-c5ccco5)n4n3)CC2)c1	USP7 inh 37.4, USP10 inh 39.4, UCHL1 inh 45.0, USP8 block 76.1
O=C(Cc1ccc(-n2c(=O)c3sccc3n(Cc3ccc(F)cc3)c2=O)cc1)NCCc1ccccc1	USP10 inh 37
O=C1NC(=N/N=C/c2ccccc2)SC1Cc1cc(C(F)(F)F)ccc1Cl (configuration not stated)	USP10 inh 47
Cc1ccc(S(=O)(=O)Nc2ccc(NC(=O)CC3OC(=O)c4ccccc43)cc2)cc1[N+](=O)[O-] (configuration not stated)	none
CCNC(=O)CSc1nnc(-c2ccc(Cl)cc2)n1Cc1ccco1	none
Cc1ccc(Nc2nc(N)nc(CN3CCN(c4ccccc4)CC3)n2)c(C)c1	none
Cn1c(=O)c(-c2ccc(C(=O)NCc3ccc4c(c3)OCO4)cc2)nc2cccnc21	USP8 block 40
COC[C@H]1CCCN1C(=O)CC[C@H]1CNC(=O)[C@@H]2[C@@H](CCN2Cc2csnn2)N1C	USP8 block 31
O=c1ccc(-c2noc(-c3cccc4[nH]ccc34)n2)c[nH]1	none
Cn1c(CCN2CCOCC2)nc2cc(NC(=O)C3CCCCC3)ccc21	none
O=C(COc1ccc(Cl)cc1)Nc1noc(-c2cccs2)n1	USP8 block 85
CCc1cnc(N2CCC3(CCN(C(=O)c4cscn4)C3)CC2)nc1	none
CCOC(=O)C1CCN(C(=O)c2ccc3c(c2)NC(=O)C(CS(=O)(=O)Cc2ccccc2Cl)N3)CC1 (configuration not stated)	USP8 block 49
O=C(COc1ccc(N2CC(C(=O)NCc3ccc4c(c3)OCO4)CC2=O)cc1)Nc1ccc(Cl)cc1 (configuration not stated)	USP10 inh 38
CC(=O)Nc1ccc(S(=O)(=O)NCc2ccc(C(=O)NCCc3ccc(Cl)cc3)cc2)cc1	none
CCc1ccccc1NC(=O)Cn1c(=O)n(CC(=O)NCc2ccccc2Cl)c(=O)c2sccc21	USP8 block 38
O=C(CC1CCCC1)Nc1ccc(N2CCN(C3CCCC3)C2=O)nc1	none
COc1ccc(NC(=O)C2CCCN(S(=O)(=O)N3CCC(C)CC3)C2)c(OC)c1 (configuration not stated)	USP8 block 44
CC(OC(=O)c1cccc(N(C)C)c1)C(=O)Nc1ncc(Cl)cc1Cl (configuration not stated)	UCHL1 inh 75
Cn1c(-c2c(N)n(Cc3ccc(Cl)cc3)c3nc4ccccc4nc23)nc2ccccc21	USP8 block 57.0
O=C(NCc1ccccc1)c1c(O)c2cccnc2n(-c2ccccc2)c1=O	none
O=C(Nc1ccccc1)c1ccc2c(c1)CC(c1ccccc1)OC2=O (configuration not stated)	USP8 block 31.7
O=S(=O)(Nc1nc(-c2ccco2)c(-c2ccco2)s1)c1ccc(F)cc1F	USP8 block 37
Cn1c(=O)c(-c2ccc(C(=O)NCc3cccc(Cl)c3)cc2)nc2cccnc21	USP8 block 43
O=C(NCc1ccc(F)cc1Cl)c1csc(C(=O)N2CCCC2)n1	none
CCCCN1CNc2c(c(=O)[nH]c(=O)n2CCc2ccccc2)C1	none
COc1ccc2cc3c(nc2c1)OC(=O)N(CCc1cccc(F)c1)C3	USP8 block 35
O=C(NC1CC1)c1nc(-c2cn(-c3ccc(F)cc3)nn2)no1	none
CC(OC(=O)c1cccc2ccccc12)C(=O)Nc1ccc(Cl)cn1 (configuration not stated)	none
O=C(Nc1cc(F)c2nc(N3CCOCC3)ccc2c1)C1CCCCC1	USP8 block 71.5
Cc1ccc(CNC(=O)Cn2c(=O)c3sccc3n(CC(=O)Nc3ccc(Br)cc3)c2=O)cc1	none
CCCCCCCCCCCCCCCc1cc(O)cc(O)c1	USP10 inh 30.2
O=C(CCc1ccccc1)Nc1ccc2c(c1)nc1n2CCN(C2CCCC2)C1	USP8 block 31
CCn1c(CCNC(=O)c2ccccc2)nc2ccccc21	none
O=C(c1cnc2sccn2c1=O)N1CCN(Cc2ccccc2)CC1	none
Cc1ccc(N2CC(c3nc4ccccc4n3CCOc3cccc(C)c3)CC2=O)cc1 (configuration not stated)	USP7 inh 32, USP10 inh 69, USP8 block 95
Cc1cc(=O)n(C)c2c(O)c3c(cc12)c(C)cc(=O)n3C	UCHL1 inh 30, USP8 block 50
O=C(CNC(=O)c1ccc2nc(-n3cccc3)sc2c1)NCc1ccccc1	USP8 block 39 (no result: USP7 inh)
CC(C)n1cc2cc(C(=O)NC3CCN(Cc4ccccc4)CC3)sc2c1	USP8 block 51
